C diff HTS = C. difficile growth inhibitors, primary screen, HTS; Clostridium difficile clinical isolate growth, OD600, 24 h; active compounds read low; growth activity, negative = inhibition, % at 16 µg/mL (by protocol); AID 1259249, 2017; actives 0.25% (n = 86,000);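 active = mean growth activity at or below -80% and every replicate also at or below -80%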
Pf Dd2 growth = P. falciparum Dd2 growth inhibitors, primary screen, SYBR Green fluorescence, single dose replicates. 72 h; active compounds read low. activity change, % at 10 µM. actives 2.3% (n = 94,000); in the data active = activity change below about -80%
T cruzi growth-1 = T. cruzi intracellular proliferation inhibitors, primary screen, cell-based, beta-gal Tulahuen parasites, NIH3T3 host, luminescence; T. cruzi beta-gal in NIH3T3, GalScreen luminescence, 90 h; inhibition, % at 8.34 µM; actives 5.9% (n = 77,000);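 active = mean inhibition above about 93%, with at least 55% of replicates each passing it, limit read from the data, passing the limit was not always enough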
T cruzi growth-2 = T. cruzi intracellular proliferation inhibitors, confirmation, cell-based, NIH3T3 host, beta-gal parasite, luminescence, cherry-pick; shares compounds with T cruzi growth-1; T. cruzi beta-gal in NIH3T3, GalScreen luminescence, 90 h; inhibition, % at 8.35 µM; actives 72% (n = 5,600); AID 651739, 2012;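 active = mean replicate inhibition above about 95% and at least 55% of replicates individually reaching it, limit read from the data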
T cruzi growth-3 = inhibitors of intracellular T. cruzi replication, confirmation, NIH3T3 host cells, beta-gal parasites, cherry-pick, set 2 | shares compounds with T cruzi growth-1 | AID 651740, 2012 | actives 21% (n = 5,600) | inhibition, % at 2.09 µM | T. cruzi beta-gal in NIH3T3, GalScreen luminescence, 90 h;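 active = mean inhibition above about 95%, with at least 55% of replicates also reaching it, limit read from the data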
3T3 cytotox = cytotoxicity in mouse NIH/3T3 fibroblasts, confirmation, cytotoxicity control for T. cruzi proliferation inhibitor project, cell-based, cherry-pick, single point; shares compounds with T cruzi growth-1; actives 14% (n = 5,600); NIH/3T3 viability, CellTiter-Glo ATP luminescence, 90 h; cytotoxicity (signal decrease), % at 8.35 µM;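 active = mean signal decrease across replicates above about 35% based on untreated-well scatter, with enough replicates individually passing, limit read from the data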
NIH3T3 tox 2 = NIH/3T3 fibroblast cytotoxicity, confirmation, cytotoxicity control, cell-based, cherry-pick, single point, set 2; actives 56% (n = 5,600); shares compounds with T cruzi growth-1; AID 651744, 2012; NIH/3T3 viability, CellTiter-Glo ATP luminescence, 90 h; inhibition, % at 24.9 µM;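 active = mean loss of cell viability signal at or above a set limit, and enough replicates individually reaching it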
Hits are given with their value; – = inactive; ? = inconclusive; · = no result given. Most compounds without a hit are left out; they make up all but 6.8% or so of the library.

SMILES | C diff HTS | Pf Dd2 growth | T cruzi growth-1 | T cruzi growth-2 | T cruzi growth-3 | 3T3 cytotox | NIH3T3 tox 2
CC(C)NC(=O)Nc1ccc2c(c1)C(=O)N([C@H](C)CO)C[C@@H](C)[C@@H](CN(C)Cc1ccccc1)OCCCC[C@H](C)O2 | – | – | – | · | · | · | ·
COc1ccc2c3c([nH]c2c1)[C@H](CO)N(Cc1ccncc1)CC31CCN(C(=O)CN(C)C)CC1 | – | – | · | · | · | · | ·
COCCNC[C@H]1[C@@H](c2ccccc2)[C@@H](CO)N1c1nc(C)c(C)s1 | – | – | 103 | – | – | – | –
COc1ccc(S(=O)(=O)N(C)C[C@@H]2Oc3ncc(C#Cc4cccc(F)c4)cc3C(=O)N([C@H](C)CO)C[C@@H]2C)cc1 | – | – | ? | 107 | – | – | 48
CO[C@H]1CN(C)C(=O)c2cc(NC(=O)Nc3ccc(Cl)cc3)ccc2OC[C@H](C)NC[C@H]1C | – | – | – | · | · | · | ·
C[C@H]1CN([C@@H](C)CO)S(=O)(=O)c2ccc(-c3ccccc3)cc2O[C@H]1CN(C)Cc1cccc(F)c1 | – | – | 119 | – | 102 | – | 107
O=C(c1cccnc1)N1CCCCN2[C@H](CO)[C@H](c3ccc(C#Cc4cccnc4)cc3)[C@@H]2C1 | – | – | – | · | · | · | ·
C=CCOC(=O)[C@H]1[C@@H]2C(=O)O[C@@H](c3ccccc3)[C@@H](c3ccccc3)N2[C@@H](c2ccc(OCCOC(=O)[C@H]3C[C@H]4C(=O)N[C@@H](CC(C)C)C(=O)N4[C@H]3c3ccc(O)cc3)cc2)[C@]12C(=O)Nc1ccccc12 | – | · | · | · | · | · | ·
CC=Cc1ccc2n(c1=O)C[C@@H]1[C@@H](CO)[C@H](C(=O)N(C)C)[C@H]2N1C(=O)c1ccccc1 (mixture of isomers) | – | – | – | · | · | · | ·
COC(=O)C[C@H]1C=C[C@@H](NS(=O)(=O)c2ccc(OC)cc2)[C@@H](CO)O1 | · | – | – | · | · | · | ·
C[C@H](CO)N1C[C@H](C)[C@H](CN(C)Cc2ccc(-c3ccccc3)cc2)Oc2c(NC(=O)c3ccc(-c4nccs4)cc3)cccc2C1=O | – | – | – | · | · | · | ·
C[C@@H]1CCCCO[C@@H](CN(C)Cc2ccc(C(F)(F)F)cc2)[C@H](C)CN([C@@H](C)CO)C(=O)c2cc(NC(=O)Nc3ccc4c(c3)OCO4)ccc2O1 | · | – | – | · | · | · | ·
C[C@@H]1CCCCO[C@@H](CN(C)CC2CCCCC2)[C@H](C)CN([C@H](C)CO)C(=O)c2cc(NC(=O)Nc3ccc(F)cc3)ccc2O1 | – | -90 | 105 | 95 | 112 | – | 102
COc1cccc(C#Cc2ccc3c(c2)O[C@H](CN(C)S(=O)(=O)c2ccccc2F)[C@@H](C)CN([C@@H](C)CO)S3(=O)=O)c1 | – | – | 118 | 111 | 116 | 38 | 27
C[C@@H]1CN([C@@H](C)CO)C(=O)c2cc(NC(=O)Nc3ccc(C(F)(F)F)cc3)ccc2O[C@@H](C)CCCCO[C@@H]1CN(C)S(=O)(=O)c1cccs1 | – | – | – | · | · | · | ·
C[C@@H]1CCCCO[C@H](CN(C)Cc2ccccc2)[C@H](C)CN([C@H](C)CO)C(=O)c2cc(NC(=O)Nc3ccc4c(c3)OCO4)ccc2O1 | – | – | 97.8 | 105.8 | – | – | 52.3
C[C@@H]1CN([C@@H](C)CO)C(=O)c2cc(NC(=O)C3CCCCC3)ccc2O[C@@H](C)CCCCO[C@@H]1CN(C)S(=O)(=O)c1ccc(Cl)cc1 | – | -81 | ? | 105 | – | – | –
C[C@H]1CN([C@@H](C)CO)C(=O)c2c(c3ccccc3n2C)-c2ccccc2CO[C@@H]1CN(C)Cc1ccc(C(F)(F)F)cc1 | – | – | · | · | · | · | ·
C[C@@H]1CCCCO[C@H](CN(C)S(=O)(=O)c2ccccc2)[C@H](C)CN([C@H](C)CO)C(=O)c2cc(NC(=O)Nc3ccc(C(F)(F)F)cc3)ccc2O1 | – | – | – | · | · | · | ·
COc1ccc2c3c(n(C)c2c1)[C@@H](CO)N(Cc1ccccc1)CC31CCN(C)CC1 | – | – | · | · | · | · | ·
Cc1noc(C)c1NC(=O)N(C)C[C@@H]1Oc2ccc(NC(=O)CCN3CCOCC3)cc2CC(=O)N([C@@H](C)CO)C[C@@H]1C | – | – | – | · | · | · | ·
CC(=O)N(C)C[C@H]1[C@H](c2ccc(-c3ccccc3)cc2)[C@@H](CO)N1C(=O)C1CC1 | – | – | ? | – | – | – | –

Bioassay records from PubChem.
